For some of these results: Potency and affinity values are given separately.

Common to all, as to parameters: scale not given: direction of the effect not stated beside the values
Test [1] addresses Protein translocase subunit SecA (Escherichia coli (strain K12)) (UniProt P10408). Nature of the test: Assay to Identify E. coli SecA ATPase Inhibitors. It is filed as functional. The conditions noted are these: 30 µM.
The target in test [2] is T1, Ubiquitin-activating enzyme e1, putative (Leishmania donovani (strain BPK282A1)) (UniProt E9BSI1).
T1 sequence (whole entry): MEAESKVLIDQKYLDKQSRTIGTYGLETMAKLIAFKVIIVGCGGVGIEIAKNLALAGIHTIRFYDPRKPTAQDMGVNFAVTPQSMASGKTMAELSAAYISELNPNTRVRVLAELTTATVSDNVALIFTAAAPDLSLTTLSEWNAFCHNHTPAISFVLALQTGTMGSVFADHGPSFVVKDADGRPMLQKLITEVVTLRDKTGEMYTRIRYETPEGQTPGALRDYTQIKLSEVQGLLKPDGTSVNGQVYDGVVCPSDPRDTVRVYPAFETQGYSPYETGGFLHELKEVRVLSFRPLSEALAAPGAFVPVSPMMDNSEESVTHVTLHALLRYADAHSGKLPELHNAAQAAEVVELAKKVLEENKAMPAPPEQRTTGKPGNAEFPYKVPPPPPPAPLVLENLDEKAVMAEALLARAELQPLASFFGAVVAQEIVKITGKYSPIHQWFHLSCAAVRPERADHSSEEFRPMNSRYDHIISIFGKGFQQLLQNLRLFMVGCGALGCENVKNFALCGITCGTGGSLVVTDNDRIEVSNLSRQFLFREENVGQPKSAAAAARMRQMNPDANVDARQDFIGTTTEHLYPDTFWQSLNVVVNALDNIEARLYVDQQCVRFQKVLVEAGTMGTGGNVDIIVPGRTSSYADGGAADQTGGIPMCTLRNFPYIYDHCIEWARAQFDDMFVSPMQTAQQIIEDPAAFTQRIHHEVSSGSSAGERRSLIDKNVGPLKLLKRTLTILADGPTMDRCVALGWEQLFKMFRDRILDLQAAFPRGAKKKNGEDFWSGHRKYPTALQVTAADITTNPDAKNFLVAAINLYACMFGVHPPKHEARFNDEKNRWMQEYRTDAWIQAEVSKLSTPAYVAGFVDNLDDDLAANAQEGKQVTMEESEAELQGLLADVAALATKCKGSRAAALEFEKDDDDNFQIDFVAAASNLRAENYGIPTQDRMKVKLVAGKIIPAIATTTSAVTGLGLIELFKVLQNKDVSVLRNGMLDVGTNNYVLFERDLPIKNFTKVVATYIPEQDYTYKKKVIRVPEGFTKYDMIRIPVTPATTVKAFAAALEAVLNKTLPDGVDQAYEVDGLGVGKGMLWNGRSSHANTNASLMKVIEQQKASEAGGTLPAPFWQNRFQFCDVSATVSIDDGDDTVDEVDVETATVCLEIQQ
As to the kind of experiment: Leishmania donovani Ubiquitin Activating Enzyme (LdE1). Format: functional. To be noted: 30 µM.

Test [3] deals with AMP-activated protein kinase, AMPK (Homo sapiens) (UniProt P54646+O43741+P54619+Q9UGJ0+Q9Y478+Q13131+Q9UGI9). As to the kind of experiment: AMP-dependent Kinase enzyme assay. An in vitro enzyme assay that detects ADP turnover that is directly proportional to AMPK activity. This uses naive AMPK that is activated during the assay with MK-8722. It is filed as functional. To be noted: 30 µM.

Test [4] concerns the target Sialic acid-binding Ig-like lectin 9 (Homo sapiens) (UniProt Q9Y336). As to the kind of experiment: Hs-Siglec9 ALPHAscreen SOP 20170721. The conditions noted are these: 10 µM.
The test system of the next test is Trypanosoma cruzi. As to the kind of experiment: Trypanosoma cruzi phosphomannomutase and mannose-1-phosphate guanylyltransferase assay. Format: functional. The conditions noted are these: 10 µM.
Test [5] concerns the target T2, Arginase-2, mitochondrial (Homo sapiens) (UniProt P78540).
T2 sequence (whole entry): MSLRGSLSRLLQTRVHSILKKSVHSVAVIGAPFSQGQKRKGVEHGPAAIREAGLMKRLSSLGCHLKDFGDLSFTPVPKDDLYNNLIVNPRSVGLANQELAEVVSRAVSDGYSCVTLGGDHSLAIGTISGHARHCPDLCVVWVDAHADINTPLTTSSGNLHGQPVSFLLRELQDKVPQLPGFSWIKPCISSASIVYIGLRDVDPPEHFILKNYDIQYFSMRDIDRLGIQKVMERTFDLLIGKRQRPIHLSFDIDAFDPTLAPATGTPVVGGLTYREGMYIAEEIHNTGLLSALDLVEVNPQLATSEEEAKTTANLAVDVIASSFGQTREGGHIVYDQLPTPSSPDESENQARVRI
Nature of the test: in vitro enzyme assay to detect the production of urea directly proportional to the activity of Arginase II. Note: in the data most compounds retested in dose-response had high values. It is filed as functional. To be noted: 33.3 µM.

The target in test [6] is T3, Proteasome subunit beta (Trypanosoma cruzi) (UniProt O96673).
T3 sequence (whole entry): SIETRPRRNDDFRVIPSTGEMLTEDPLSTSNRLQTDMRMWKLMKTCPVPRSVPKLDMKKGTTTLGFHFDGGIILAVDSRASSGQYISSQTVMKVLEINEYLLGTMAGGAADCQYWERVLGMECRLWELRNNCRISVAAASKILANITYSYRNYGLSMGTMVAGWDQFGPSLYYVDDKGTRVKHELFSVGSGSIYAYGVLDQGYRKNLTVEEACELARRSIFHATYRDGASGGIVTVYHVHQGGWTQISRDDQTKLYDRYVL
Nature of the test: Trypanosoma cruzi proteasome chymotrypsin-like activity (TcProtChymo) assay. Note: in the data most compounds retested in dose-response had high values. The conditions noted are these: 9.37 µM. Format: functional.

For a further test, the species on record is Homo sapiens. As to the kind of experiment: To identify inhibition of the IFN signalling (Jak-Stat) pathway via expression of an eGFP reporter gene under the control of an IFN-stimulated response element (ISRE) containing MxA promoter. The conditions noted are these: 30 µM. It is filed as functional.
The target in test [7] is T4, Tyrosyl-tRNA synthetase, putative (Trypanosoma cruzi (strain CL Brener)) (UniProt Q4DSP6).
T4 sequence (whole entry): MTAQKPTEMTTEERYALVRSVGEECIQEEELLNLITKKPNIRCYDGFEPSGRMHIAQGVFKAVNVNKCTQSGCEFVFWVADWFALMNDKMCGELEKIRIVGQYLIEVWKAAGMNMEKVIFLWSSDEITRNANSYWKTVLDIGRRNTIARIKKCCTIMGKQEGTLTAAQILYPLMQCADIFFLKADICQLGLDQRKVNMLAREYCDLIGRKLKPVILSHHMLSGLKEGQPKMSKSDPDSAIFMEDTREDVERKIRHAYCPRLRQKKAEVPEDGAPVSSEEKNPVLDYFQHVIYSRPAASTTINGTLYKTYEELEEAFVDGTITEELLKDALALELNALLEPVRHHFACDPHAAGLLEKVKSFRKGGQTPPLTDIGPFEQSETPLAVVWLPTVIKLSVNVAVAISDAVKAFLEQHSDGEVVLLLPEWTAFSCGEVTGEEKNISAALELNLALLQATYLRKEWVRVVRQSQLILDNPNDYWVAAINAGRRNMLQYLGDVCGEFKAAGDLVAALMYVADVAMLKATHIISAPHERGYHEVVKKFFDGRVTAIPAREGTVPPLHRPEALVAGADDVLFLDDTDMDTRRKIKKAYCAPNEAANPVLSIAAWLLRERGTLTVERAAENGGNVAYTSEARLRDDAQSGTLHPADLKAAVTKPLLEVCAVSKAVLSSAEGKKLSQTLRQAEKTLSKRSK
As to the kind of experiment: Trypanosoma cruzi tyrosyl tRNA synthetase (TcYRS) _High Tyrosine SOP. Note: in the data most compounds retested in dose-response had high values. The conditions noted are these: 30 µM. Format: functional.

Test [8] concerns the target T4, Tyrosyl-tRNA synthetase, putative (Trypanosoma cruzi (strain CL Brener)). Nature of the test: Trypanosoma cruzi tyrosyl tRNA synthetase (TcYRS) SOP. To be noted: 30 µM. Format: functional.
Test [9] addresses Chromo domain-containing protein 1 (Saccharomyces cerevisiae (strain ATCC 204508 / S288c) (Baker's yeast)) (UniProt P32657). As to the kind of experiment: ScCHD-1 Enzyme Inhibition Assay. Note: in the data most compounds retested in dose-response had high values. To be noted: 30 µM. Format: functional.

Sequence of Chromo domain-containing protein 1 (Saccharomyces cerevisiae (strain ATCC 204508 / S288c) (Baker's yeast)) (P32657 whole entry, the tested form may be a part): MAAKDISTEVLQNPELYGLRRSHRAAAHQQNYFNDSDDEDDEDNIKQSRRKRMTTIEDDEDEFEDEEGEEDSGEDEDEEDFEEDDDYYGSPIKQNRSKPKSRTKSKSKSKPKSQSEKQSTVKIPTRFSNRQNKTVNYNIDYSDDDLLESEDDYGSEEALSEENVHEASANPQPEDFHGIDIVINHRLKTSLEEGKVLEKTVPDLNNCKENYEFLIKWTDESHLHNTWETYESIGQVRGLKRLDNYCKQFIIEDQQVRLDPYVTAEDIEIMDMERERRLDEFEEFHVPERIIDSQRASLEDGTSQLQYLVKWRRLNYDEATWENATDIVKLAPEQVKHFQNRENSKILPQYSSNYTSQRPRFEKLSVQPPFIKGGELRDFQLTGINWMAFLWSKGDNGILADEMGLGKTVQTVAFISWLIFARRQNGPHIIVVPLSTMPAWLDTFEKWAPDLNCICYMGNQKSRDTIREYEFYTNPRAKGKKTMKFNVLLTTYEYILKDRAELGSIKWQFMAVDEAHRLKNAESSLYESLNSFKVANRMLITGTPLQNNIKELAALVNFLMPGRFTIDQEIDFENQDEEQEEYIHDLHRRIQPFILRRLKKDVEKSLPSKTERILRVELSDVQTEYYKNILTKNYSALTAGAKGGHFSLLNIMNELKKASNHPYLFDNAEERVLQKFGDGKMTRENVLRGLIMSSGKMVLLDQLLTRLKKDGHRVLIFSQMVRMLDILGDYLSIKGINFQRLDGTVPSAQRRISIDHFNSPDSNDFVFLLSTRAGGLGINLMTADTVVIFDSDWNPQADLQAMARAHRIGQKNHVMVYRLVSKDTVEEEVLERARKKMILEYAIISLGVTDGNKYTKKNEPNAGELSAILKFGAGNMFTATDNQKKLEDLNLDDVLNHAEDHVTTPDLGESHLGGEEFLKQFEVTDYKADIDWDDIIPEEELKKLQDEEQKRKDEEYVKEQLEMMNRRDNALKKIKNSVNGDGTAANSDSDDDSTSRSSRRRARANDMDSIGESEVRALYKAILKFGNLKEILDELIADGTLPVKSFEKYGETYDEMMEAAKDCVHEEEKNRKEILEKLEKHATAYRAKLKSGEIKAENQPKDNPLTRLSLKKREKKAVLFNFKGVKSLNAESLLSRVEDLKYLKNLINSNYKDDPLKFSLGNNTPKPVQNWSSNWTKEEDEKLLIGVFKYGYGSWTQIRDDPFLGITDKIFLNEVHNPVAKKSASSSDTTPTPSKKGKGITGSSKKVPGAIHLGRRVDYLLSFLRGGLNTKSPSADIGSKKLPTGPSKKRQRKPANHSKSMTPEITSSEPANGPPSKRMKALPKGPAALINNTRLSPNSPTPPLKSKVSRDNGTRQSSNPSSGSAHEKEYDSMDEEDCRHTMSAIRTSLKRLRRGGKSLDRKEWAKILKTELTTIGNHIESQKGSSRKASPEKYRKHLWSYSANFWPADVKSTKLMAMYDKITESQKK
Sequence of Sialic acid-binding Ig-like lectin 9 (Homo sapiens) (Q9Y336 whole entry): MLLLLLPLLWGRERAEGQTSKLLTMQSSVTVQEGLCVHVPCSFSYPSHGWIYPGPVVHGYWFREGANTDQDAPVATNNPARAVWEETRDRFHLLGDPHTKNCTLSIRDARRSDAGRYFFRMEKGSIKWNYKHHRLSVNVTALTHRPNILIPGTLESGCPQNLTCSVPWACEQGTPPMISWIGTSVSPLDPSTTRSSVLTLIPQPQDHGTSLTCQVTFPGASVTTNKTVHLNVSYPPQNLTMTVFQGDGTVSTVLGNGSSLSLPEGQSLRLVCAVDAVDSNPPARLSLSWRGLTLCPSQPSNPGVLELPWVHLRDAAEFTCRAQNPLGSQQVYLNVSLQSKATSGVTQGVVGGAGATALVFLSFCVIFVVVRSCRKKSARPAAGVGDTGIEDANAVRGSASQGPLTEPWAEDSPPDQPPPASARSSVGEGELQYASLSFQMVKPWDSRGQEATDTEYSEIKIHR
Sequence of Protein translocase subunit SecA (Escherichia coli (strain K12)) (P10408 whole entry): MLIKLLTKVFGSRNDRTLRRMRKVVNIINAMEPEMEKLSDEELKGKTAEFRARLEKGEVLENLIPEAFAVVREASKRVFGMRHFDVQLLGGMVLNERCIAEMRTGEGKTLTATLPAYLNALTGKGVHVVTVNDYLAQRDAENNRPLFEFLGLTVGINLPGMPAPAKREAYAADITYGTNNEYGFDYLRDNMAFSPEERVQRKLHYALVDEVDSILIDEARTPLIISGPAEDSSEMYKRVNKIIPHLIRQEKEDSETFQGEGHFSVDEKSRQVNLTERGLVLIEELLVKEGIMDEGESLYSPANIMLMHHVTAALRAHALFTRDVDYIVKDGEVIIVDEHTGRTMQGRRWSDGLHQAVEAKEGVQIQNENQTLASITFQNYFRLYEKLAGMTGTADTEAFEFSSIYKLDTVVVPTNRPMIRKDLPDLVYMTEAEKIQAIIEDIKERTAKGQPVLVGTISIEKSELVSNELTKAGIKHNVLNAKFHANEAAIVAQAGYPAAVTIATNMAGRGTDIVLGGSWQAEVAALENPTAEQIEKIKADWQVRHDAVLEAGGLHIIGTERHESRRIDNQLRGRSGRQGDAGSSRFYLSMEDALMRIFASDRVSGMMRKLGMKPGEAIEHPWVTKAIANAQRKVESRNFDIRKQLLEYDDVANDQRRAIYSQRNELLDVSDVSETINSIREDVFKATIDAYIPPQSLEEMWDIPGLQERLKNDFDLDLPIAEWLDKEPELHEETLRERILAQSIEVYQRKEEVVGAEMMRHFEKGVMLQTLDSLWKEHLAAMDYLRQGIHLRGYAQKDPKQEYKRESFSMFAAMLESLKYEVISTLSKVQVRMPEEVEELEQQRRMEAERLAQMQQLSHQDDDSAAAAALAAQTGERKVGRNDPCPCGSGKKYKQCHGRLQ

In the case of `COc1ccccc1CCNC(=O)CN1CCCC1c1noc(C)n1` (stereo unspecified), the Percent Effect was -1.65% in [1]; 2.63% in test [2]; 3.18% in test [3]; 11.8% in [4]; -1.69% with Trypanosoma cruzi; 1.53% in [5]. The Percent Effect in test [6] is 12.9%; in the test filed under Homo sapiens it was 5.32%; in test [7], 4.41%; in [8], 17.1%; in test [9], -5.97%.
With `CC(C)c1nc(CN(C)CC2CCN(CCO)CC2)no1`, the Percent Effect in test [1] was -2.78%; in test [2] it was 0%; in test [3] it was -3.56%; in [4], 0.371%; in the test on Trypanosoma cruzi, -1.35%; in test [5], 2.86%. Also, the Percent Effect is 1.9% in [6]; 1.02% in the test listed under Homo sapiens; 2.65% in [7]; 9.76% in test [8]; -3.71% in test [9].
`CC(NC(=O)NCCOc1ccc(F)c(F)c1)c1nncn1C` (stereo unspecified): the Percent Effect in test [1] is -3.44%; in test [2], 5.2%; in test [3] it was 2.42%; in test [4], 5.57%; with Trypanosoma cruzi it was 7.15%; in [5], 2.74%. In addition, the Percent Effect is 12.5% in test [6]; 16.9% in the test filed under Homo sapiens; 4.76% in [7]; 9.41% in test [8]; -12.3% in test [9].
In the case of `Cc1cc(C(=O)NCC2COCc3c(C)nnn3C2)no1` (stereo unspecified), the Percent Effect in test [1] is -6.44%; in test [2] it was 2.6%; in test [3], -3%; in test [4], 3.99%; in the test on Trypanosoma cruzi, -0.295%; in [5] it was -9.65%. For the same molecule, the Percent Effect in test [6] was 7.65%; in the test listed under Homo sapiens it was -19%; in [7], 2.15%; in test [8], 11.1%; in test [9], -0.439%.
With `CCn1c(CN2CCC(O)(C(=O)OC)CC2)nc2c(F)cccc21`, the Percent Effect in [1] is -3.73%; in test [2] it was -44.7%; in [3] it was -3.77%; in [4], 0.565%; in the test with Trypanosoma cruzi, 8.27%; in test [5] it was -3.06%. Also, the Percent Effect in test [6] was 7.85%; in the test filed under Homo sapiens it was 11.3%; in test [7], 5.39%; in test [8] it was 9.76%; in [9], -12.4%.
Consider `CCc1nc(CNC(=O)Nc2ccc(C(=O)NC)cc2C)cs1`, for which the Percent Effect in test [1] was -5.84%; in [2], 16%; in test [3], -2.78%; in test [4] it was 18.6%; in the test on Trypanosoma cruzi, 8.28%; in test [5] it was 6.25%. For the same molecule, the Percent Effect in [6] was 4.88%; in the test listed under Homo sapiens it was 11.9%; in [7] it was 4.92%; in test [8] it was 11.1%; in test [9], -7.82%.
Turning to `CN1C(=O)CC(C(=O)O)C12CCN(Cc1ccc(F)cc1Cl)CC2` (stereo unspecified), the Percent Effect in test [1] is -3.75%; in [2], 2.67%; in test [3] it was -7.2%; in test [4] it was 5.97%; in the test on Trypanosoma cruzi, 3.41%; in [5] it was -0.521%. Further, the Percent Effect in test [6] was 16%; in the test filed under Homo sapiens it was 15.5%; in test [7], 8.2%; in test [8], 13.6%; in test [9], -3.62%.
`COCCN1CCOCC2(CCCN(Cc3ccc(C)o3)C2)C1` (stereo unspecified): the Percent Effect in [1] is -2.04%; in test [2] it was 13.3%; in test [3] it was 0.538%; in test [4] it was -2.47%; in the test with Trypanosoma cruzi it was 5.6%; in [5] it was -42.1%. In addition, the Percent Effect is 8.55% in [6]; -12.1% in the test listed under Homo sapiens; 3.12% in test [7]; 2.5% in test [8]; -9.46% in test [9].
As to `Cc1cccc(NC(=O)N2CCCn3cnc(CN4CCCC4)c3C2)c1`, the Percent Effect in [1] was -3.65%; in test [2] it was 8.11%; in test [3], -3.2%; in [4] it was -1.77%; with Trypanosoma cruzi, 3.91%; in test [5], 0%. For the same molecule, the Percent Effect in test [6] was 12.4%; in the test filed under Homo sapiens, -6.55%; in test [7], 16.8%; in [8], 11%; in test [9], -4.14%.
Regarding `CN(C)c1cc(CNC(=O)c2ccc(=O)[nH]n2)ccn1`, the Percent Effect in test [1] was -2.65%; in [2] it was 18.2%; in test [3], -1.88%; in [4] it was -14.6%; with Trypanosoma cruzi, 3.82%; in test [5], -2.32%. Moreover, the Percent Effect is 17.9% in test [6]; 4.06% in the test listed under Homo sapiens; 9.52% in [7]; 30.6% in test [8]; -19.7% in test [9].
In the case of `NC(=O)C1CCCN1Cc1cccc(NC(=O)c2ccsc2)c1` (stereo unspecified), the Percent Effect in test [1] was -3.24%; in test [2], 13.3%; in test [3] it was 0.719%; in test [4], 13.7%; in the test on Trypanosoma cruzi it was 3.6%; in test [5], 10.4%. Also, the Percent Effect was 20.2% in test [6]; 11.8% in the test filed under Homo sapiens; 10.4% in test [7]; 18.5% in test [8]; -10.5% in test [9].

Values taken from ChEMBL document CHEMBL3988442, “University of Dundee, Small-Polar-MMV Screening Library” (2021).
